The values below come from PubChem BioAssay (NCI).

Molecules are shown by their SMILES. This is part of a sample that, as a whole, favours compounds with a hit. Of some 83,000 tested, about 20% had one in any assay.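 Treatment: one concentration, 48 hours, 96-well format. Scoring: percent growth, with anything below 10 considered active.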 Values without a mark were called inactive. Activity calls are given as the source filed them.

Experiment in all cases: NCI-60 one-dose screen, 48 h (100 = growth as untreated, 0 = no growth, -100 = all killed)
Conditions in all cases: 10 µM unless noted

Assay [1] relates to T-47D breast.
Assay [2] concerns BT-549 breast.
Assay [3] has as its system MDA-MB-435 melanoma.
Assay [4] has as its system SW-620 colon.
The test system of assay [5] is HCT-116 colon.
Assay [6] relates to HCC-2998 colon.
Assay [7] relates to KM12 colon.
In assay [8] the test system is MCF7 breast.

On to `O=S1(=O)C=C(c2ccccc2)C(c2ccccc2)=C1`, for which the growth in assay [1] is -63.4% (active); in assay [2], 79.6%; in assay [3], 25.4%; in assay [4], -82.9% (active); in assay [5] it was -74.8% (active); in assay [6] it was 15.5%. For the same molecule, the growth in assay [7] was 16.5%.

For `C=CC(=O)Nc1ccc(Oc2nccc(Nc3nnc(-c4ccc(C)cc4)s3)n2)cc1`, the growth in assay [1] was 89.2%; in assay [2], 73.4%; in assay [3], 0.25% (active); in assay [4], 49.5%; in assay [5], 94.9%; in assay [6], 110%. Also, the growth in assay [7] was 84%.

Regarding `Cc1cc2c(cc1C)N(C(=O)CCl)CC(=O)N2`, the growth was 15.6% in assay [1]; 18.9% in assay [2]; 54.9% in assay [3]; -48.2% (active) in assay [4]; 71.6% in assay [6]; 60.2% in assay [7].

With `c1nc2ccc(-c3cc4ccc5[nH]ncc5c4c4c3CCCC4)cc2[nH]1`, the growth in assay [1] is 60.3%; in assay [2] it was 34.1%; in assay [3] it was 21.2%; in assay [4], 39.4%; in assay [5], 7.07% (active); in assay [7], 30.8%.

Regarding `CN1CCN(CCOc2ccc(-c3cnc4c(-c5cccc(F)c5F)cnn4c3)cc2)CC1`, the growth in assay [1] is 85.4%; in assay [2] it was 50.4%; in assay [3] it was -66.1% (active); in assay [4] it was -68.9% (active); in assay [5], -65% (active); in assay [6] it was 101%. Also, the growth in assay [7] is -68.9% (active).

For the molecule `Cc1ccnc(Nc2ccc([N+](=O)[O-])c(NCCN3CCOCC3)n2)c1`, the growth was 83.9% in assay [1]; 18.6% in assay [2]; -20.5% (active) in assay [3]; 27.9% in assay [4]; 21% in assay [8]; 5.83% (active) in assay [7].

Regarding `C=C1C(=O)O[C@H]2[C@H]1CC/C(COC(=O)/C=C\C(=O)NCc1ccc(Cn3c(=O)sn(CCCl)c3=O)cc1)=C\CC[C@@]1(C)O[C@@H]21`, the growth in assay [1] is 84.7%; in assay [2] it was 85.5%; in assay [3], 65.8%; in assay [4] it was 31.2%; in assay [8], 61.8%; in assay [6] it was 117%. For the same molecule, in assay [7], the growth was 97.1%.

For the molecule `O=C(CN1CCCCCC1)Nc1nc2ccc(NCc3ccc(Cl)cc3)cc2s1`, the growth in assay [1] is 94.7%; in assay [2], 92.6%; in assay [3], 100%; in assay [4], 97.9%; in assay [8], 84.9%; in assay [7] it was 96.6%.

In the case of `CCCCNc1nnc2n(Cc3ccccc3)c(=O)c3c4c(sc3n12)CCCC4`, the growth in assay [1] was 43.2%; in assay [2], 56.3%; in assay [3] it was 51.8%; in assay [4], 23.3%; in assay [5], 27.2%; in assay [6] it was 65%. Moreover, the growth in assay [7] is 49.8%.

For `COc1ccc(/C=C/C(=O)c2ccc(NC(=O)CSc3nc4c([nH]3)c(=O)n(C)c(=O)n4C)cc2)cc1OC`, the growth in assay [1] was 76.9%; in assay [2], 59%; in assay [3] it was 88.5%; in assay [4], 96.2%; in assay [5] it was 59.3%; in assay [6] it was 75.9%. In assay [7], the growth was 72.3%.

On to `O=C1C(Nc2ccccn2)=C(I)C(=O)c2ncccc21`, for which the growth was -42.5% (active) in assay [1]; -68.5% (active) in assay [2]; -82.2% (active) in assay [3]; -64.6% (active) in assay [4]; -62.2% (active) in assay [5]; 53.1% in assay [6]. Moreover, in assay [7], the growth was -26.1% (active).

With `N#Cc1cccc(C2C3=C(COC3=O)N(CCO)c3cc4c(cc32)OCO4)c1` (configuration not stated), the growth in assay [1] is 20.8%; in assay [2] it was 38.7%; in assay [3] it was 0.432% (active); in assay [4], 16.3%; in assay [6] it was 83.5%; in assay [7] it was 27.9%.

As to `COc1ccc(C2=CN3CC=CC3CC2=O)cc1` (configuration not stated), the growth is 75.3% in assay [1]; 105% in assay [2]; 96.9% in assay [3]; 105% in assay [4]; 90.3% in assay [5]; 91% in assay [6]. Besides, in assay [7], the growth was 101%.

Regarding `O=C(/C=C/c1ccc(Oc2ccc(Br)cc2)cc1)c1ccc(Br)cc1`, the growth in assay [1] is 92.3%; in assay [2], 110%; in assay [3], 93%; in assay [4], 93.7%; in assay [5] it was 97.6%; in assay [6], 95.5%. For the same molecule, the growth in assay [7] is 95.7%.

As to `CCOC(=O)C(=Cc1ccc(-c2ccccc2)cc1)C(=O)OCC`, the growth is 27.8% in assay [1]; 30.7% in assay [2]; 38.3% in assay [3]; 10.8% in assay [4]; -10.1% (active) in assay [5]; 76.2% in assay [6]. The growth in assay [7] was 36.6%.

Consider `Cc1nc2c(c(=O)[nH]1)C(c1ccccc1)c1ccc3ccccc3c1O2` (configuration not stated), for which the growth in assay [1] was 39.1%; in assay [2], 34.1%; in assay [3] it was -16.2% (active); in assay [4], 20.9%; in assay [5] it was 21.3%; in assay [6] it was 56.6%. For the same molecule, in assay [7], the growth is 26.2%.

On to `C=C(C)[C@@H]1CC[C@]2(C)[C@H](CC=C3[C@@H]4CC(C)(C)CC[C@]4(CO)CC[C@]32C)[C@@]1(C)CCCN`, for which the growth in assay [1] is -26.5% (active); in assay [2], 64.6%; in assay [3], -84% (active); in assay [4], -81.9% (active); in assay [5], -79.6% (active); in assay [6], -76% (active). The growth in assay [7] was -53.9% (active).

As for `Nc1[nH]c(=S)nc2oc(-c3ccccc3)c(-c3ccccc3)c12`, the growth was 96.8% in assay [1]; 106% in assay [2]; 104% in assay [3]; 106% in assay [4]; 101% in assay [5]; 110% in assay [6]. Also, the growth in assay [7] was 98.9%.

For `Cc1ccc(/C=C/C(=O)c2cccc(OCCCOc3cccc(C(=O)/C=C/c4ccc(C)cc4)c3)c2)cc1`, the growth in assay [1] was 58.4%; in assay [2] it was 79.7%; in assay [3], 89.3%; in assay [4], 68.1%; in assay [5], 18.3%; in assay [6], 66.3%. Further, the growth in assay [7] is 78.8%.

With `C=CCN1C(=O)c2cccc3c(N4CCOCC4)ccc(c23)C1=O`, the growth in assay [1] is -2.1% (active); in assay [2], -47.8% (active); in assay [3], 0.357% (active); in assay [4], 7.24% (active); in assay [5], -25.4% (active); in assay [6], -34% (active). The growth in assay [7] is -56.4% (active).

`CCCCCN(CCCCC)CC(O)c1cc(C)c2ccc3cc(C(C)C)ccc3c2c1` (configuration not stated): the growth in assay [1] was 53.3%; in assay [2] it was 90.5%; in assay [3] it was 0.846% (active); in assay [4] it was -75.3% (active); in assay [8], -86.2% (active); in assay [7], -64.7% (active).

As to `O=C(NCc1cccc(CNC(=O)Nc2nc3ccccc3[nH]2)c1)Nc1nc2ccccc2[nH]1`, the growth in assay [1] is 15.9%; in assay [2], 29.3%; in assay [3], -74.9% (active); in assay [4] it was -41.6% (active); in assay [5] it was -82.4% (active); in assay [6], 17.9%. For the same molecule, in assay [7], the growth was -41.9% (active).

For the molecule `C[C@H](C(=O)N(CCc1ccc(Cl)c(Cl)c1)Cc1cncs1)[C@@H]1CC[C@H](C[C@H](C)n2cc(CN3CCC(c4ccc(Cl)cc4)CC3)nn2)O1`, the growth was 86.6% in assay [1]; 95.1% in assay [2]; 98.3% in assay [3]; 97.5% in assay [4]; 112% in assay [6]; 105% in assay [7].

`COc1cc(-c2nc3cc(Cl)c(Cl)cc3[nH]2)ccc1OCC(=O)N=Nc1c(O)[nH]c2ccc(Cl)cc12`: the growth in assay [1] was -4.31% (active); in assay [2] it was 12%; in assay [3] it was -57.7% (active); in assay [4], -14.2% (active); in assay [5] it was -16.2% (active); in assay [6] it was -39.2% (active). The growth in assay [7] is 9.24% (active).

`COc1ccc2c(c1)c(-c1nc(-c3c[nH]c4ncccc34)cs1)cn2CCO`: the growth in assay [1] is 23.4%; in assay [2], 41.7%; in assay [4], 63.1%; in assay [8], 20.1%; in assay [5] it was 50.9%; in assay [6], 58.9%. Moreover, the growth in assay [7] was 20.7%.

Regarding `O=C(N/N=C/c1cc(Cl)ccc1O)c1ccccc1Nc1ccnc(C(F)(F)F)c1`, the growth in assay [1] was 8.91% (active); in assay [2], 18.7%; in assay [4], 36.3%; in assay [8], 20.6%; in assay [5], 32.2%; in assay [6], 81.3%. In addition, the growth in assay [7] is 34.5%.

Regarding `CCO/C=N/C1=C(C#N)C(c2ccc(F)cc2)c2sc3c(F)cccc3c2O1` (configuration not stated), the growth was 40.6% in assay [1]; 48.5% in assay [2]; 20.6% in assay [4]; 15.7% in assay [8]; 39% in assay [5]; 77% in assay [6]. Besides, the growth in assay [7] was 32.5%.
